Assay outcomes: PubChem, National Center for Advancing Translational Sciences (NCATS)
HCMV antiviral: human cytomegalovirus inhibition; HFF cells, HCMV-luciferase reporter, 72 h; stronger effect = lower value; actives 4.5% (n = 410,000); activity change, negative = inhibition, % at 57.5 µM; in the data active means activity change below about -60%; inconclusive means no clear call, values can overlap the other calls; inactive means above about -39%
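Cell-based, HFFs, 1000 cells/well, 16 h 37C; cpds in DMSO + HCMV-luc, MOI 1 PFU/cell; 72 h 37C; OneGlo luminescence after 5 min RT; norm. to buffer vs Salinomycin 10uM.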
Vaccinia mCherry: inhibitors of vaccinia virus infection (mCherry reporter signal) | Vaccinia virus mCherry reporter infection, fluorescence | Potency, µM (top dose mostly 36.5 µM), for inactives: top-dose activity change, negative = inhibition, usual class: inhibitors | actives 0.63% (n = 310,000) | AID 720579; calls by dose curve; tested in A549 cells; further: potency means the concentration at half of the fitted maximal effect; nearly all actives have a fitted effect of over 35% in size
VACV Venus inh: vaccinia inhibition (Venus reporter). AID 720580. Vaccinia virus Venus reporter expression, fluorescence. actives 0.46% (n = 330,000). Potency, µM (doses to about 36.5 µM), for inactives: at the top dose activity change, negative = inhibition, actives largely listed as inhibitors; calls by dose curve; tested in A549 cells; further: potency means the concentration at half of the fitted maximal effect; nearly all actives have a fitted effect of over 30% in size
FMDV inh: foot and mouth disease virus antiviral activity; Potency, µM (doses to about 57.9 µM), without a hit: at the top dose activity change, negative = inhibition, hits mostly inhibitors; FMDV antiviral cell-based qHTS; actives 1.2% (n = 410,000); calls by dose curve; tested in HEK293T cells; further: read-out not given here; potency means the concentration at half of the fitted maximal effect; nearly all actives have a fitted effect of over 45% in size
Lassa entry inh: inhibitors of Lassa virus binding or cell entry; Lassa virus pseudotype entry inhibition, cell reporter; Potency, µM (titrated, usually from 37.9 µM), for inactives: top-dose activity change, negative = inhibition, most hits filed as inhibitors; actives 1.2% (n = 300,000); AID 540256; calls by dose curve; tested in HEK293 cells; further: potency means the concentration at half of the fitted maximal effect; nearly all actives have a fitted effect of over 50% in size
MARV entry inh: blocks Marburg virus binding to or entry into cells; actives 1.8% (n = 300,000); Marburg virus pseudotyped entry inhibition, cell reporter; AID 540276; Potency, µM (titrated, usually from 37.8 µM), inactives show at the top dose activity change, negative = inhibition, actives largely listed as inhibitors; calls by dose curve; tested in HEK293 cells; further: potency means the concentration at half of the fitted maximal effect
Active calls of the source: *; ! = a repeat was not active; [ ] = another dose, or the depositor's remark. Hits are enriched below; roughly 6.5% of the tested compounds scored in any of these assays. On the % scale 0 is the no-effect control and ±100 the full control effect.

Screening CCN(CC(=O)Nc1cc(Cl)ccc1C)c1ncnc2sc(C)c(C)c12 returned HCMV antiviral -78*, Vaccinia mCherry inactive, VACV Venus inh -16%, FMDV inh -13%, Lassa entry inh 0% and MARV entry inh inconclusive.
For COc1ccccc1OCCn1cc(C(=O)c2ccco2)c2ccccc21 the results were HCMV antiviral 61, Vaccinia mCherry inconclusive, VACV Venus inh -26%, FMDV inh 25µM*, Lassa entry inh -21% and MARV entry inh inconclusive.
`CC1CC(CCN)(c2ccccc2)C(C)CN1C` (stereo unspecified) gave HCMV antiviral inconclusive, Vaccinia mCherry inactive[7.34 µM], VACV Venus inh 7%[7.34 µM], FMDV inh 9%, Lassa entry inh 6% and MARV entry inh 4µM*.
`Cc1cc2ccccc2cn1` gave Vaccinia mCherry -10% and VACV Venus inh -5%.
Nc1ccccc1SC(CC(=O)c1ccccc1)c1ccccc1 (stereo unspecified) was read as Vaccinia mCherry -9%, VACV Venus inh -1% and FMDV inh 29%.
CSc1nc(C)cc(OCC(=O)N/N=C/c2ccccc2O)n1 was read as HCMV antiviral inconclusive, Vaccinia mCherry 11µM*, VACV Venus inh inconclusive, FMDV inh inconclusive, Lassa entry inh inconclusive and MARV entry inh 2.8µM*.
Screening CCNC(=O)NC1c2ccccc2CSc2ccccc21 (stereo unspecified) returned HCMV antiviral -12, Vaccinia mCherry inactive, VACV Venus inh -12%, FMDV inh -23%, Lassa entry inh -22%[46.1 µM] and MARV entry inh inconclusive.
For COc1ccc(/C=C/C(=O)c2c(O)cc(C)oc2=O)c(OC)c1 the results were HCMV antiviral -38, Vaccinia mCherry inactive, VACV Venus inh 43%, FMDV inh 10%, Lassa entry inh 15% and MARV entry inh -7%.
Screening c1ccc2c(SCc3cn4ccccc4n3)nncc2c1 returned HCMV antiviral -60*, FMDV inh 59%, Lassa entry inh 6% and MARV entry inh 1%.
Screening CCc1ccc(S(=O)(=O)/N=C2\C=C(NS(=O)(=O)c3ccccc3)C(=O)c3ccccc32)cc1 returned HCMV antiviral -36 and FMDV inh 71%.
For COc1ccc(-c2csc3nc(C)n(-n4cccc4)c(=O)c23)cc1 the results were HCMV antiviral -62*, VACV Venus inh -19%, FMDV inh -2%, Lassa entry inh inconclusive and MARV entry inh -1%.
CC(=O)N1c2ccc(S(=O)(=O)NCC3CCC(C(=O)NC(C)(C)C)CC3)cc2CC1C (stereo unspecified) was read as HCMV antiviral 7, Vaccinia mCherry -1%, VACV Venus inh -5%, FMDV inh -3% and Lassa entry inh 0%[46.1 µM].
Screening COc1ccc(-c2csc(C(C)(O)c3cccc(OC)c3)n2)cc1 (stereo unspecified) returned HCMV antiviral -65*, Vaccinia mCherry inconclusive, VACV Venus inh -28% and FMDV inh inconclusive.
For CCOC(=O)c1sc(NC(=O)CSc2nnc(Cc3ccccc3)o2)c(C#N)c1C the results were VACV Venus inh 12%, FMDV inh 32µM*, Lassa entry inh -16% and MARV entry inh 28%.
Screening COC(=O)c1[nH]c2c(c1C)C(=O)CC(c1cc(OC)c(OC)c(OC)c1)C2 (stereo unspecified) returned HCMV antiviral -74* and FMDV inh inconclusive.
Screening Oc1ccc(/C=N/Nc2ccc(C(F)(F)F)cn2)cc1 returned HCMV antiviral 18, Vaccinia mCherry -26%, VACV Venus inh 0%, FMDV inh 36%, Lassa entry inh 15%[46.1 µM] and MARV entry inh inconclusive.
CCN(CC)CC(O)COc1ccccc1C(=O)CCc1ccccc1 (stereo unspecified) was read as HCMV antiviral -16, Vaccinia mCherry inactive, VACV Venus inh -17%, Lassa entry inh 0% and MARV entry inh inconclusive.
Screening Cc1c(C(=O)NCc2cccc(Cl)c2)sc(=O)n1Cc1ccc(C(=O)N(C)C)cc1 returned HCMV antiviral -9, Vaccinia mCherry 26%, VACV Venus inh -5% and FMDV inh inconclusive.
N#Cc1ccccc1Cn1c(=O)n(Cc2ccc(C(=O)NCc3ccco3)cc2)c(=O)c2sccc21 was read as HCMV antiviral -17, Vaccinia mCherry 2%, VACV Venus inh -5%, FMDV inh 12%, Lassa entry inh -6% and MARV entry inh 11%.
Screening CCc1noc(C)c1C(=O)N1CCSC1=Nc1cccc(Cl)c1C returned HCMV antiviral -82*, Vaccinia mCherry -7%, VACV Venus inh -18%, FMDV inh inconclusive, Lassa entry inh inconclusive and MARV entry inh inconclusive.
COc1cc(NC(=O)C2Cc3ccccc3N2C(=O)c2ccccc2)cc(OC)c1 (stereo unspecified) was read as HCMV antiviral 27, Vaccinia mCherry 0%, VACV Venus inh 1%, FMDV inh -14% and Lassa entry inh -9%[46.1 µM].
COc1ccc2cc(CNc3ccccc3)c(=O)n(CC(=O)Nc3ccc(C)cc3C)c2c1 was read as HCMV antiviral -33, Vaccinia mCherry -16%[7.34 µM], VACV Venus inh -17%[7.34 µM], FMDV inh -12% and Lassa entry inh inconclusive.
`O=C(CSc1nc2sc3c(c2c(=O)n1-c1ccccc1)CCCC3)NCc1ccco1` gave HCMV antiviral -93*, Vaccinia mCherry inconclusive, VACV Venus inh inconclusive, FMDV inh 0%, Lassa entry inh 0% and MARV entry inh 14%.
COc1cc(/C=N/O)ccc1OCc1ccc(C(=O)O)cc1 was read as HCMV antiviral 59, Vaccinia mCherry -7%, VACV Venus inh 0%, FMDV inh 4.5µM*, Lassa entry inh inconclusive and MARV entry inh 0.1µM*.
Cc1c(C)c2c(OCC(=O)NCC(C)C)cc3c(c2oc1=O)CCC(C)(C)O3 was read as HCMV antiviral 5 and FMDV inh 18µM*.
For Nc1c(N=Nc2ccc(-c3ccc(N=Nc4cc(S(=O)(=O)O)c5ccccc5c4N)cc3)cc2)cc(S(=O)(=O)O)c2ccccc12 the results were Lassa entry inh inconclusive and MARV entry inh 14µM*.
Screening O=C(/C=C/c1ccco1)Nc1ccc(Cl)c(S(=O)(=O)N2CCOCC2)c1 returned HCMV antiviral -69* and FMDV inh 22µM*.
`CC(Oc1cc(-n2cnc3ccc(OC4CCN(C)CC4)cc32)sc1C(N)=O)c1ccccc1Cl` (stereo unspecified) gave Lassa entry inh 0.2µM*.
`Cc1nn2cc(-c3ccc(N)cc3)nc2s1` gave HCMV antiviral 15, Vaccinia mCherry -19%, VACV Venus inh -10%, FMDV inh 29%, Lassa entry inh inconclusive and MARV entry inh -10%.
Screening CCOC(=O)c1ccccc1NS(=O)(=O)c1ccc(OCC)cc1 returned HCMV antiviral -17, FMDV inh -18%, Lassa entry inh 2.6µM* and MARV entry inh inconclusive.
